This note sets out measurements from PubChem BioAssay (Tox21).

Inconclusive results are not listed. Active and inactive are the calls of the source. Unless noted, calls follow the shape of the dose curve; as a rule, active = well fitted curve in the direction sought with a large enough effect in the repeat runs; inconclusive = weak or mixed curves; inactive = no such curve, though single readings can be large; an effect the other way counts as inactive or inconclusive.

Assay [1] is described as follows: qHTS assay to identify small molecule antagonists of the thyroid receptor (TR) signaling pathway - cell viability counter screen (AID 743064). Also: nearly all actives have a fitted effect of over 50% in size. Also: potency is read from the fitted curve at half-maximal effect. In short, it runs like this: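 Plate GH3.TRE-Luc cells; incubate 4 h at 37 °C; add compound, then T3 to 1 nM final; incubate 23.5 h; add CellTiter-Fluor; incubate 30 min at 37 °C, 5% CO2; read fluorescence.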
In general terms: In qHTS, concentration-response curves come from the screen itself.

A short description of assay [2]: qHTS assay to identify small molecule antagonists of the thyroid receptor (TR) signaling pathway (AID 743065). Also: nearly all actives have a fitted effect of over 55% in size. Also: potency is read from the fitted curve at half-maximal effect. The method, boiled down: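 GH3.TRE-Luc rat pituitary cells (two TREs driving luciferase) were dosed with compound, then stimulated with 1 nM T3 (final) for 23.5 h at 37 C. ONE-Glo luminescence was the read-out, with CellTiter-Fluor fluorescence as the cytotoxicity counter-screen.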

In assay [3] the test system is thyroid hormone receptor (rat, GH3 cells). In words: qHTS assay to identify small molecule agonists of the thyroid receptor (TR) signaling pathway (AID 743066; calls by dose curve).
Assay [4] deals with Estrogen receptor (Homo sapiens) (UniProt P03372). In words: qHTS assay to identify small molecule antagonists of the estrogen receptor alpha (ER-alpha) signaling pathway (AID 743069; active = well fitted curve in the direction sought with a large enough effect in the signal ratio in the repeat runs, not every such curve was filed as active; the % refers to the signal ratio). In short, it runs like this: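 In this cell-based reporter format, GripTite HEK293 cells harbouring ER-alpha-UAS-bla were grown overnight with 2% charcoal-stripped FBS, dosed with DMSO-dissolved compounds, then challenged with 17beta-estradiol. After 18 hr at 37C, beta-lactamase activity was detected by FRET fluorescence.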
Estrogen receptor (Homo sapiens), sequence (P03372 whole entry, looked up): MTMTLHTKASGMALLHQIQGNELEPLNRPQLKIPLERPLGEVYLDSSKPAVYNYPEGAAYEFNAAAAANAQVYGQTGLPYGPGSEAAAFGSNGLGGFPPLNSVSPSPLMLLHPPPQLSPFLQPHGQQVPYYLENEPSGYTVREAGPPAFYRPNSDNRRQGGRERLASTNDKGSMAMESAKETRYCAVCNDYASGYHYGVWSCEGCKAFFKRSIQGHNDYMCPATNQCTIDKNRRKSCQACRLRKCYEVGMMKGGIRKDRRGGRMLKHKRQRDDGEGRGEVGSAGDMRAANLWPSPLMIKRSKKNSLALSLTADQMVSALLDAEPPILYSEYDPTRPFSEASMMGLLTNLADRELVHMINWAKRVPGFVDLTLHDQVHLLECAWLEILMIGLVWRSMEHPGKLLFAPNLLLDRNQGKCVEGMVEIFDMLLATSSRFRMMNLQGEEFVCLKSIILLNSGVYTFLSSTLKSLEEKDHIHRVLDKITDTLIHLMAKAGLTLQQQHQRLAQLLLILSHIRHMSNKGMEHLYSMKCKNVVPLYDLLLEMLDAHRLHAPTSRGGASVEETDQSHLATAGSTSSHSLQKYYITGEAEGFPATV

Assay [5] in a line: qHTS assay to identify small molecule antagonists of the estrogen receptor alpha (ER-alpha) signaling pathway - cell viability counter screen (AID 743074; calls by dose curve; also: nearly all actives have a fitted effect of over 45% in size).
Assay [6] concerns the target Estrogen receptor (Homo sapiens) (UniProt P03372). In words: qHTS assay to identify small molecule agonists of the estrogen receptor alpha (ER-alpha) signaling pathway (AID 743075; calls by dose curve).
The target is the same in assay [7]. As to the kind of experiment: qHTS assay to identify small molecule agonists of the estrogen receptor alpha (ER-alpha) signaling pathway using the BG1 cell line (AID 743079). Also: nearly all actives have a fitted effect of over 20% in size. Also: potency is read from the fitted curve at half-maximal effect.
Assay [8] in a line: qHTS assay to identify small molecule antagonists of the estrogen receptor alpha (ER-alpha) signaling pathway using the BG1 cell line (AID 743080; calls by dose curve;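 also: BG1 cells stimulated with 17beta-estradiol alongside compound; series mostly up to about 70 µM; nearly all actives have a fitted effect of over 25% in size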). The method, boiled down: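 After 5 days in phenol-red-free 10% charcoal-stripped FBS medium, BG1-Luc-4E2 cells were seeded, left 24 h at 37 C, co-treated with compounds and 17beta-estradiol for 21.5 h, then assayed for viability and luciferase.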

A short description of assay [9]: qHTS assay to identify small molecule antagonists of the estrogen receptor alpha (ER-alpha) signaling pathway using the BG1 cell line - cell viability counter screen (AID 743081).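 Also: compound given together with 17beta-estradiol as the ER stimulus; series mostly up to about 70 µM; nearly all actives have a fitted effect of over 45% in size.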
Another assay concerns the target Aromatase (Homo sapiens) (UniProt P11511). As to the kind of experiment: qHTS assay to identify aromatase inhibitors (AID 743083). Also: series mostly up to about 70 µM; nearly all actives have a fitted effect of over 55% in size.

Aromatase (Homo sapiens), sequence (P11511 whole entry, looked up): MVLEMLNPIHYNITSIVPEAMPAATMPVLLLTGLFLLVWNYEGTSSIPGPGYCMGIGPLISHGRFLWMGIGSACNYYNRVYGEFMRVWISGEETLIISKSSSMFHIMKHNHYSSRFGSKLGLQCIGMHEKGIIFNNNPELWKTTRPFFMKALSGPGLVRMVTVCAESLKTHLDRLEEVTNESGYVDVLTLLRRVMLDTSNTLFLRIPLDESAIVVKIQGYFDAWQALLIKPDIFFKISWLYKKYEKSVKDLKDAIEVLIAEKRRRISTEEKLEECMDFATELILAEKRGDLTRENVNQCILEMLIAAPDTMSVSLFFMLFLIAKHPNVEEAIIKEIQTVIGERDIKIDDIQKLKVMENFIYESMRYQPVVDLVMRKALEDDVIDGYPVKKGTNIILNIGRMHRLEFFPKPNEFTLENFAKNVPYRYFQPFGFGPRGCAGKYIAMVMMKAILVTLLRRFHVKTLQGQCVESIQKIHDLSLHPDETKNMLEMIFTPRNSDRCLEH

Take `CCC[N+](CCC)(CCC)CCC`: the Potency entry in assay [1], in assay [2], in [3], in [4], in assay [5] and in [6] was “inactive” in each case. Further, the Potency entry (in assay [7]; in assay [8]; in assay [9]; in the assay with Aromatase (Homo sapiens)) was “inactive” in each case.
Turning to `CCCCCCCCCCCCN(C)C`, the Potency entry in [1], in [2], in assay [3], in [4], in [5] and in [6] was “inactive” throughout. In addition, the Potency entry (in assay [7]; in [8]; in assay [9]; with Aromatase (Homo sapiens)) was “inactive” in each case.
For the compound `CCOP(=O)(O)C(N)=O`, the Potency entry in assay [1], in [2], in assay [3], in assay [4], in [5] and in assay [6] was “inactive” throughout. Besides, the Potency entry (in [7]; in assay [8]; in [9]; with Aromatase (Homo sapiens)) was “inactive” in each case.
Take `N#CC(C#N)=C(C#N)C#N`: the Potency entry in [1], in [2], in assay [3], in assay [4], in [5] and in [6] was “inactive” throughout. Moreover, the Potency result (in assay [7]; in assay [8]; in [9]; with Aromatase (Homo sapiens)) was “inactive” in each case.
On to `C[N+]1(CCC(C(N)=O)(c2ccccc2)c2ccccc2)CCCCC1`, for which the Potency result in assay [1], in [2], in assay [3], in assay [4], in [5] and in [6] was “inactive” each time. In addition, the Potency entry (in assay [7]; in assay [8]; in [9]; with Aromatase (Homo sapiens)) was “inactive” throughout.
`O=C([O-])c1ccccn1.O=C([O-])c1ccccn1.O=C([O-])c1ccccn1.[Cr+3]`: the Potency entry in assay [1], in [2], in assay [3], in [4], in [5] and in assay [6] was “inactive” in each case. In addition, the Potency entry (in [7]; in assay [8]; in [9]; with Aromatase (Homo sapiens)) was “inactive” each time.
`CC(C)OC(=O)Cc1ccccc1`: the Potency entry in assay [1], in assay [2], in assay [3], in assay [4], in [5] and in assay [6] was “inactive” each time. For the same compound, the Potency result (in assay [7]; in [8]; in assay [9]; with Aromatase (Homo sapiens)) was “inactive” in each case.
In the case of `SCc1ccccc1`, the Potency result in assay [1], in assay [2], in assay [3], in [4], in assay [5] and in assay [6] was “inactive” throughout. In addition, the Potency entry (in assay [8]; in assay [9]; with Aromatase (Homo sapiens)) was “inactive” each time. In [7], the Potency is 62.9 µM (active).
For the compound `CN1CC[C@]23c4c5ccc(O)c4O[C@H]2[C@@H](O)CC[C@H]3[C@H]1C5`, the Potency result in [1], in [2], in assay [3], in assay [4], in [5] and in [6] was “inactive” in each case. Moreover, the Potency entry (in assay [7]; in assay [8]; in assay [9]; with Aromatase (Homo sapiens)) was “inactive” each time.
Consider `CCN(C(C)=O)c1cccc(-c2ccnc3c(C#N)cnn23)c1`, for which the Potency result in assay [1], in assay [2], in assay [3], in assay [4], in assay [5] and in [6] was “inactive” throughout. Moreover, the Potency result (in assay [7]; in assay [8]; in [9]; with Aromatase (Homo sapiens)) was “inactive” throughout.
With `CCCN(CCC)c1c([N+](=O)[O-])cc(C(C)C)cc1[N+](=O)[O-]`, the Potency in assay [1] and in [2] was 61.1 µM (active) each time. Also, the Potency entry in assay [3], in assay [4], in assay [5], in assay [6], in assay [7] and in assay [8] was “inactive” in each case. The Potency result (in assay [9]; with Aromatase (Homo sapiens)) was “inactive” throughout.
Consider `O=[N+]([O-])c1cc(Cl)c(Cl)cc1Cl`, for which the Potency entry in assay [1], in assay [2], in [3], in assay [4], in assay [5] and in [6] was “inactive” throughout. Also, the Potency entry (in assay [7]; in assay [8]; in assay [9]; with Aromatase (Homo sapiens)) was “inactive” throughout.
Consider `CCc1ccccc1N`, for which the Potency entry in assay [1], in assay [2], in [3], in assay [4], in assay [5] and in assay [6] was “inactive” throughout. In addition, the Potency result (in [7]; in [8]; in assay [9]; with Aromatase (Homo sapiens)) was “inactive” in each case.
Take `CCCSP(=S)(OCC)Oc1ccc(SC)cc1` (stereo unspecified): the Potency entry in [1], in assay [2], in assay [3], in assay [4], in assay [5] and in assay [6] was “inactive” in each case. Besides, the Potency result (in assay [7]; in assay [8]; in assay [9]; with Aromatase (Homo sapiens)) was “inactive” throughout.
As for `O=[N+]([O-])O[C@H]1CO[C@H]2[C@@H]1OC[C@H]2O[N+](=O)[O-]`, the Potency entry in assay [1], in assay [2], in assay [3], in assay [4], in assay [5] and in assay [6] was “inactive” in each case. Moreover, the Potency entry (in assay [8]; in [9]; in the assay with Aromatase (Homo sapiens)) was “inactive” each time.
`CCCCC(CC)COC(=O)c1c(Br)c(Br)c(Br)c(Br)c1C(=O)OCC(CC)CCCC` (stereo unspecified): the Potency result in [1], in assay [2], in assay [3], in assay [4], in assay [6] and in [7] was “inactive” each time. The Potency entry (in assay [8]; in assay [9]; in the assay with Aromatase (Homo sapiens)) was “inactive” in each case.
As to `CCNC(=O)NC(=O)/C(C#N)=N/OC`, the Potency entry in [1], in assay [2], in assay [3], in assay [5], in assay [6] and in assay [7] was “inactive” throughout. For the same compound, the Potency entry (in assay [8]; in [9]; with Aromatase (Homo sapiens)) was “inactive” each time.
For `c1ccc2sc(SNC3CCCCC3)nc2c1`, the Potency entry in assay [1], in [2], in [3], in assay [4], in assay [5] and in assay [6] was “inactive” each time. In addition, the Potency result (in assay [8]; in [9]; in the assay with Aromatase (Homo sapiens)) was “inactive” each time.
As for `COC(=O)C1(O)c2ccccc2-c2ccccc21`, the Potency result in assay [1], in assay [2], in [3], in [5], in [6] and in assay [7] was “inactive” throughout. The Potency entry (in assay [8]; in [9]; in the assay with Aromatase (Homo sapiens)) was “inactive” each time.
On to `CCOP(=S)(OCC)Oc1ccc(S(C)=O)cc1` (stereo unspecified), for which the Potency result in [1], in [2], in assay [3], in [5], in [6] and in assay [7] was “inactive” throughout. In addition, the Potency result (in assay [8]; in [9]; in the assay with Aromatase (Homo sapiens)) was “inactive” each time.
For the compound `NNCCO`, the Potency entry in assay [1], in [2], in [3], in [4], in assay [5] and in assay [6] was “inactive” each time. For the same compound, the Potency entry (in assay [8]; in assay [9]; with Aromatase (Homo sapiens)) was “inactive” in each case.
As to `CCCCC(CC)CO[N+](=O)[O-]` (stereo unspecified), the Potency result in assay [1], in [2], in assay [3], in assay [5], in assay [6] and in assay [7] was “inactive” in each case. Further, the Potency result (in [8]; in assay [9]; with Aromatase (Homo sapiens)) was “inactive” throughout.
For the compound `CCCCC#N`, the Potency result in [1], in assay [2], in assay [3], in assay [5], in assay [6] and in assay [7] was “inactive” each time. The Potency result (in [8]; in assay [9]; with Aromatase (Homo sapiens)) was “inactive” throughout.
